Experimental data: a collection of fitness landscapes (doi:10.1126/science.1257360)
The full ranking holds about 140,000 sequences; the median of “enrichment ratio after two sorts for PhoP signalling” is about 0, and the highest 2% start at about 11. Shown is part of a subset that was picked to be rich in the highest values.

B1: PhoQ; a variant is named by its letters at X, in order, P23837 (parent)
chain: MKKLLRLFFPLSLRVRFLLATAAVVLVLSLAYGMVALIGYSVSFDKTTFRLLRGESNLFYTLAKWENNKLHVELPENIDKQSPTMTLIYDENGQLLWAQRDVPWLMKMIQPDWLKSNGFHEIEADVNDTSLLLSGDHSIQQQLQEVREDDDDAEMTHSVAVNVYPATSRMPKLTIVVVDTIPVELKSSYMVWSWFIYVLSANLLLVIPLLWVAAWWSLRPIEALAKEVRELEEHNRELLNPATTRELTSLVRNLNRLLKSERERYDKYRTTLTDLTHSLKTPLXXLQXXLRSLRSEKMSVSDAEPVMLEQISRISQQIGYYLHRASMRGGTLLSRELHPVAPLLDNLTSALNKVYQRKGVNISLDISPEISFVGEQNDFVEVMGNVLDNACKYCLEFVEISARQTDEHLYIVVEDDGPGIPLSKREVIFDRGQRVDTLRPGQGVGLAVAREITEQYEGKIVAGESMLGGARMEVIFGRQHSAPKDE

Variants of: B1
Test: enrichment ratio after two sorts for PhoP signalling (ratio (wild type AVST 3.29)); higher = more functional
Details: with PhoP (E. coli)

| Variant | enrichment ratio |
| --- | --- |
| VGML | 8.33 |
| MNMI | 4 |
| SKFF | ≤ 0.25 |
| ALTN | 7.81 |
| SRAG | ≤ 0.25 |
| IRNN | ≤ 0.25 |
| KMTD | ≤ 0.25 |
| DIIE | ≤ 0.25 |
| HEPC | ≤ 0.25 |
| YNTI | ≤ 0.25 |
| GRQY | ≤ 0.25 |
| HIML | ≤ 0.25 |
| MVPL | ≤ 0.25 |
| RGML | ≤ 0.25 |
| HFML | ≤ 0.25 |
| VNSK | ≤ 0.25 |
| TGML | 12.2 |
| MVCL | 4.31 |
| VNML | 14.6 |
| NGML | ≤ 0.25 |
| HGML | 21.6 |
| VNNL | ≤ 0.25 |
| MVML | 11.9 |
| YQHI | ≤ 0.25 |
| FWLA | ≤ 0.25 |
| TCLH | 1.39 |

| Variant | enrichment ratio |
| --- | --- |
| SHYK | ≤ 0.25 |
| DMSQ | ≤ 0.25 |
| IDIQ | ≤ 0.25 |
| RRTP | ≤ 0.25 |
| MAIN | ≤ 0.25 |
| GTWQ | ≤ 0.25 |
| EFQI | ≤ 0.25 |
| GCML | 3.33 |
| PWML | ≤ 0.25 |
| GVML | 13.4 |
| QGML | 6.23 |
| FGML | 22.9 |
| GYML | ≤ 0.25 |
| FGDL | ≤ 0.25 |
| PVML | ≤ 0.25 |
| GTML | 12.6 |
| SCGR | ≤ 0.25 |
| GTVR | ≤ 0.25 |
| SFSS | ≤ 0.25 |
| VDHN | ≤ 0.25 |
| ILLE | ≤ 0.25 |
| DHMC | ≤ 0.25 |
| FYNT | ≤ 0.25 |
| ANLF | 10.7 |
| KIQT | ≤ 0.25 |
| ISLD | ≤ 0.25 |

| Variant | enrichment ratio |
| --- | --- |
| ETRK | ≤ 0.25 |
| RGAM | ≤ 0.25 |
| NHAM | ≤ 0.25 |
| SHAM | 8.88 |
| SRAM | ≤ 0.25 |
| TRAM | 15.1 |
| VRAM | ≤ 0.25 |
| THAM | 18.6 |
| TGAM | 13 |
| QGAM | 13 |
| QGWM | 9.7 |
| FFAM | ≤ 0.25 |
| NGAM | ≤ 0.25 |
| EKVL | ≤ 0.25 |
| YQEF | ≤ 0.25 |
| KAPT | ≤ 0.25 |
| IGGQ | ≤ 0.25 |
| YHAM | ≤ 0.25 |
| LTAM | ≤ 0.25 |
| KDAM | ≤ 0.25 |
| TFTM | 3.86 |
| GGAM | 18.2 |
| TFAM | 18.6 |
| TFGM | 1.64 |
| TDAM | 17.8 |
| NIAM | ≤ 0.25 |

| Variant | enrichment ratio |
| --- | --- |
| LYIW | ≤ 0.25 |
| VRDS | ≤ 0.25 |
| ADMI | 12.7 |
| TDFA | ≤ 0.25 |
| LTMI | 0.673 |
| TKMG | 7.64 |
| AYMI | 0.272 |
| AKMD | ≤ 0.25 |
| TKMI | 38.2 |
| AKMI | 12.8 |
| TDMI | 27.6 |
| ADFA | ≤ 0.25 |
| PTMI | ≤ 0.25 |
| AIMI | 5.72 |
| LVPL | ≤ 0.25 |
| PNNY | ≤ 0.25 |
| WLFH | ≤ 0.25 |
| PLHT | ≤ 0.25 |
| QAAQ | ≤ 0.25 |
| EGTK | ≤ 0.25 |
| APAS | ≤ 0.25 |
| ALRD | ≤ 0.25 |
| ALMG | 6.08 |
| ALMI | 17.6 |
| ATMI | 19.9 |
| ATYI | ≤ 0.25 |

| Variant | enrichment ratio |
| --- | --- |
| LTMK | ≤ 0.25 |
| TDMK | 11.7 |
| ATPA | ≤ 0.25 |
| KDMK | ≤ 0.25 |
| ALMD | ≤ 0.25 |
| NVRS | ≤ 0.25 |
| HGKV | ≤ 0.25 |
| KGKP | ≤ 0.25 |
| NFLN | 0.688 |
| AFWR | ≤ 0.25 |
| ASNS | ≤ 0.25 |
| ASTS | 9.85 |
| ASLF | 12.2 |
| KSLF | ≤ 0.25 |
| ASHK | ≤ 0.25 |
| ASLV | 18.7 |
| NSLF | ≤ 0.25 |
| ASLC | 16.7 |
| ASFM | 6.83 |
| VRLC | ≤ 0.25 |
| ASLM | 15.3 |
| ADLV | 8.2 |
| NIYP | ≤ 0.25 |
| LAFW | ≤ 0.25 |
| YYWT | ≤ 0.25 |
| VRLL | ≤ 0.25 |

| Variant | enrichment ratio |
| --- | --- |
| ASLL | 19.9 |
| ASWI | 2.59 |
| ASTQ | 3.55 |
| ASLA | 14.6 |
| ASLS | 10.2 |
| ASTI | 13.9 |
| ASLI | 12.7 |
| ASDK | ≤ 0.25 |
| ASLK | 8.78 |
| ASTK | ≤ 0.25 |
| FNCT | ≤ 0.25 |
| VWPK | ≤ 0.25 |
| EMQV | ≤ 0.25 |
| RTWK | ≤ 0.25 |
| KHEA | ≤ 0.25 |
| EWFR | ≤ 0.25 |
| ASLY | 13.9 |
| KSLY | ≤ 0.25 |
| ASMT | 12 |
| ASNY | ≤ 0.25 |
| KSMT | ≤ 0.25 |
| ASFT | 1.36 |
| ASLT | 11.9 |
| ASNT | ≤ 0.25 |
